Drawing on PubChem BioAssay (NCI), this text covers growth inhibition for 19 compounds.

Several values for one entry are separate records, joined by “and”; a condition that tells them apart may be missing. Equal values may be shown once. The panel holds about 79,000 compounds, 15% with a hit somewhere; the sample as a whole holds those more often. Unmarked numbers belong to inactive results. Activity calls are given as the source filed them. No stated cut-off is given here; in the data, active means growth inhibition above about 70%; inactive means the rest.

Assay [1] can be described thus: NCI Yeast Anticancer Drug Screen. Data for the rad50 strain (AID 155).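 Further: 0% = growth of vehicle-only cultures of the same strain.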 The note with it: S. cerevisiae rad50 strain growth inhibition, active compounds read high; at 50.0 µM unless noted. In a few lines:
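Growth of the mutant yeast was measured after compound exposure and referenced to vehicle-treated cultures.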

Assay [2] in a line: NCI Yeast Anticancer Drug Screen. Data for the mec2-1 strain (AID 157). Particulars: S. cerevisiae mec2-1 strain, active compounds read high; at 50.0 µM unless noted. In a few lines:
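Compounds were applied to mec2-1 yeast cells. Their growth was then compared with that of vehicle-treated cultures to give growth inhibition.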

Assay [3] is described as follows: NCI Yeast Anticancer Drug Screen. Data for the sgs1 mgt1 strain (AID 161).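 Further: 0% = growth of cultures given vehicle only.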 Particulars: S. cerevisiae sgs1 mgt1 strain, active compounds read high; at 50.0 µM unless noted. Summed up:
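This yeast growth screen uses a strain with defined DNA-repair lesions; compound-treated growth is compared with vehicle-treated growth.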

A short description of assay [4]: NCI Yeast Anticancer Drug Screen. Data for the cln2 rad14 strain (AID 165).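 Further: 0% = growth equal to vehicle treated cultures.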 Particulars: S. cerevisiae cln2 rad14 strain, active compounds read high; at 50.0 µM unless noted. In a few lines:
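Strain: cln2 rad14 yeast, altered in cell cycle control and DNA damage repair. Read-out: growth inhibition vs vehicle.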

Assay [5] in a line: NCI Yeast Anticancer Drug Screen. Data for the bub3 strain (AID 167). Particulars: S. cerevisiae bub3 mutant strain, active compounds read high; at 50.0 µM unless noted. In a few lines:
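Whole-cell yeast assay. The mutant strain was incubated with compounds, and growth inhibition was determined by comparison with vehicle-treated cells.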

A short description of assay [6]: NCI Yeast Anticancer Drug Screen. Data for the mlh1 rad18 strain (AID 175). The note with it: S. cerevisiae mlh1 rad18 strain growth inhibition, active compounds read high; at 50.0 µM unless noted. Summed up:
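A repair-deficient yeast strain is exposed to test compound, and growth is scored relative to vehicle-treated controls.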

Regarding `O=CN1CCCCC1`, the growth inhibition in assay [1] was -43.1% and -15.2%; in assay [2] it was -26% and -2.6%; in assay [3] it was -3.05% and -5.15%; in assay [4] it was 3.15% and -27.7%; in assay [5], -18.9% and 0.45%; in assay [6], -8.8% and 0.65%.

For the compound `O=C(NCCCl)NC1CCCCCC1`, the growth inhibition in assay [1] is -10.8%; in assay [2], -3.6%; in assay [3], -16%; in assay [4] it was -9.35%; in assay [5], -3.05%; in assay [6] it was 2.05%.

Consider `O=c1c2ccccc2c(=O)c2c1c1c(=O)c3ccccc3c(=O)c1c1c(=O)c3ccccc3c(=O)c21`, for which the growth inhibition is 22.2% in assay [1]; 9.65% in assay [2]; 30.2% in assay [3]; 29.6% in assay [4]; 0.5% in assay [5]; 22.4% in assay [6].

Take `CN(Cc1cc(Br)cc(Br)c1O)Cc1c(O)ccc2ccccc12`: the growth inhibition in assay [1] is 98.8% (active); in assay [2], 98.8% (active); in assay [3], 98.8% (active); in assay [4] it was 97.3% (active); in assay [5] it was 98.2% (active); in assay [6], 98.8% (active).

Consider `CCCCCCCCCCCCCCCC(=O)c1ccccc1`, for which the growth inhibition in assay [1] was 33.2%; in assay [2], 27.2%; in assay [3], 28.4%; in assay [4] it was 52.6%; in assay [5] it was 21.1%; in assay [6], 42.5%.

As to `N/N=C1\C(=O)N(c2ccc(Cl)c(Cl)c2)C(=O)C1C(=O)Nc1ccc(Cl)c(Cl)c1` (centres undefined), the growth inhibition in assay [1] was -7.35%; in assay [2], -19.4%; in assay [3], -20.6%; in assay [4] it was -16.4%; in assay [5], -29.6%; in assay [6], -31.1%.

Regarding `Cc1ccc(C2OC3=C(Nc4ccc([N+](=O)[O-])cc4N3)C2=O)cc1` (centres undefined), the growth inhibition in assay [1] was 10.1%; in assay [2], 7.75%; in assay [3], 8.65%; in assay [4] it was 12.8%; in assay [5] it was -4.35%; in assay [6], 3.25%.

Consider `COc1ccc(NC(=O)CC(=O)N2N=C(N3c4ccccc4Sc4ccccc43)CC2c2ccccc2)cc1` (centres undefined), for which the growth inhibition in assay [1] is 8.65%; in assay [2] it was -4.1%; in assay [3], 0.8%; in assay [4], 14.2%; in assay [5], 4.8%; in assay [6], -3.6%.

`O=C(O)C1(O)CCCCC1`: the growth inhibition in assay [1] was -4.85% and 6.9%; in assay [2], -2.45% and 9%; in assay [3] it was -7.35% and -1.65%; in assay [4], -21.2% and 16.4%; in assay [5] it was -7.2% and 19.6%; in assay [6], 6.65% and -7.05%.

Turning to `Cn1c(NN)nc2ccccc2c1=O`, the growth inhibition in assay [1] is -33.7%; in assay [2], -3.25%; in assay [3], -26.9%; in assay [4], 5.55%; in assay [5], -16.9%; in assay [6], -27.8%.

As to `O=C(O)c1ccccc1SSc1ccccc1C(=O)O`, the growth inhibition is 10.2% and -7.05% in assay [1]; 16.4% and -6.5% in assay [2]; -6.6% and 3.3% in assay [3]; 4% and -26.9% in assay [4]; 9% and -0.65% in assay [5]; 7.85% and 9.6% in assay [6].

For the compound `CC(=O)NNC(=O)C(N)Cc1ccc(O)cc1` (centres undefined), the growth inhibition in assay [1] is 13.5%; in assay [2], 23.1%; in assay [3] it was 40.5%; in assay [4], 12.2%; in assay [5], 2.95%; in assay [6], 14.8%.

As to `OCC1OC(OC2C(CO)OC(O)C(O)C2O)C(O)C(O)C1O` (centres undefined), the growth inhibition was 19.1% in assay [1]; 14.9% in assay [2]; 13.9% in assay [3]; 13.3% in assay [4]; 20.1% in assay [5]; 13.7% in assay [6].

Regarding `CCN(CC)C(=O)/C=C/c1ccccc1`, the growth inhibition in assay [1] was -54.9%; in assay [2], -28.6%; in assay [3], -6.05%; in assay [4], -33.2%; in assay [5], 1.7%; in assay [6], -14.8%.

For `Nc1ccc(S(=O)(=O)Nc2cc(C(F)(F)F)cc(C(F)(F)F)c2)cc1`, the growth inhibition is 12.9% in assay [1]; 16.6% in assay [2]; 28.6% in assay [3]; 41.6% in assay [4]; 10.7% in assay [5]; 32% in assay [6].

On to `O=CC[C@]12CC(=O)OC(C=CC13OCCO3)C2`, for which the growth inhibition in assay [1] is 6.55%; in assay [2] it was -9.4%; in assay [3], -16.7%; in assay [4], 17.6%; in assay [5], 13.4%; in assay [6], 9.05%.

For the compound `O=[N+]([O-])c1cccc(/C=N/Nc2ccc(S(=O)(=O)O)cc2)c1`, the growth inhibition in assay [1] was 18.6%; in assay [2], 19.3%; in assay [3] it was -1.9%; in assay [4] it was 2.5%; in assay [5], 12.7%; in assay [6], 39.2%.

Consider `CC(C)c1cccc(C(C)C)c1NC(=O)N1CCCCC1`, for which the growth inhibition was 4.8% in assay [1]; -16.2% in assay [2]; 0.05% in assay [3]; 3.85% in assay [4]; -1.65% in assay [5]; 10.2% in assay [6].

For `O=C1CSC(c2cc([N+](=O)[O-])ccc2Cl)N1c1nncs1` (centres undefined), the growth inhibition in assay [1] was 22.1%; in assay [2] it was 15.6%; in assay [3], 37.2%; in assay [4] it was 19.1%; in assay [5] it was 21.7%; in assay [6], 28.4%.
